The record followed here is the supplement of paper PMC7057948, “A genome-wide approach for identification and characterisation of metabolite-inducible systems” (Nature Communications, 2020).
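Further: RFP excited at 585 nm with emission read at 620 nm, culture medium blanks subtracted from fluorescence and absorbance prior to normalisation.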

In the test the test system is BadR/P_H16_RS27200 cyclohexanecarboxylate biosensor (pEH159). The experiment in a line: relative induction of RFP reporter vs primary effector (background-corrected); higher = stronger activation of the biosensor. The conditions noted are these: inducer concentration 5 mM; 6 h; Cupriavidus necator H16; minimal medium + 0.4% gluconate. As to the method:
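C. necator H16 strains, each carrying one of 21 transcription factor/inducible promoter–mRFP biosensor plasmids, were grown in minimal medium in 96-well plates (robotic platform). Each was exposed to 46 structurally or metabolically related compounds at 5 mM at 30 °C. OD-normalised RFP fluorescence was read 6 h later and expressed as relative induction (%) = 100 × (FL compound − FL uninduced)/(FL primary inducer − FL uninduced); mean of n=4.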
As for `OC[C@@H](O)[C@@H](O)[C@H](O)[C@H](O)CO` [D-mannitol], the “relative induction of RFP reporter” value was -0.47%.

Turning to `CCC(=O)O` [propanoate], the “relative induction of RFP reporter” value is -0.236%.

`O=C(O)c1cc(=O)c2ccccc2[nH]1` [kynurenate]: the “relative induction of RFP reporter” value is -0.549%.

Take `O=CC(=O)O` [glyoxylate]: the “relative induction of RFP reporter” value was -0.137%.

For `O=S(=O)(O)CCO` [isethionate], the “relative induction of RFP reporter” value worked out at 0.494%.

On to `C[C@H](N)C(=O)O` [L-alanine], for which the “relative induction of RFP reporter” value was -0.206%.

On to `C[C@@H](O)C(=O)O` [D-lactate], for which the “relative induction of RFP reporter” value is -0.262%.

Take `Cn1cnc2c1c(=O)[nH]c(=O)n2C` [theobromine]: the “relative induction of RFP reporter” value was 0.638%.

For `Oc1ccccc1O` [catechol], the “relative induction of RFP reporter” value was determined as 1.99%.

Turning to `O=C(O)/C=C/C(=O)O` [fumarate], the “relative induction of RFP reporter” value is -0.161%.

In the case of `O=C(O)C(O)c1ccccc1` (stereo not given) [mandelic acid], the “relative induction of RFP reporter” value turned out to be 0.747%.

For `O=C(O)[C@@H](O)[C@@H](O)[C@H](O)[C@@H](O)C(=O)O` [glucarate], the “relative induction of RFP reporter” value was -0.576%.

In the case of `O=c1[nH]cnc2nc[nH]c12` [hypoxanthine], the “relative induction of RFP reporter” value was -0.186%.

For `O=C(O)CNC(=O)c1ccccc1` [N-benzoylglycine], the “relative induction of RFP reporter” value was -0.675%.

Regarding `CCCC(=O)O` [butyric acid], the “relative induction of RFP reporter” value came out at 0.491%.

As for `O=C(O)C(O)C(=O)O` [tartronic acid], the “relative induction of RFP reporter” value is -0.292%.

As to `Oc1ccccc1` [phenol], the “relative induction of RFP reporter” value was -0.423%.

As to `O=c1cc[nH]c(=O)[nH]1` [uracil], the “relative induction of RFP reporter” value was -0.342%.

For `O=C(O)CCC(=O)O` [succinate], the “relative induction of RFP reporter” value is -0.371%.

With `NCCS(=O)(=O)O` [taurine], the “relative induction of RFP reporter” value is -0.635%.

As for `O=C(O)c1ccc(O)cc1` [4-hydroxybenzoate], the “relative induction of RFP reporter” value turned out to be 0.236%.

Consider `NC(=O)CC[C@H](N)C(=O)O` [L-glutamine], for which the “relative induction of RFP reporter” value was -0.359%.

As to `NCC(=O)O` [glycine], the “relative induction of RFP reporter” value is -0.419%.

On to `NCC(O)C(=O)O` (stereo not given) [3-amino-2-hydroxypropanoate], for which the “relative induction of RFP reporter” value was found to be 0.0183%.

For the molecule `CC(=O)CCC(=O)O` [levulinic acid], the “relative induction of RFP reporter” value amounted to 0.15%.

Consider `O=C(O)C1=CCCCC1` [cyclohexene-1-carboxylate], for which the “relative induction of RFP reporter” value was 80.5%.

Take `Oc1cccc(O)c1` [resorcinol]: the “relative induction of RFP reporter” value stood at 0.33%.

As for `NC(C(=O)O)c1ccccc1` (racemic) [D,L-2-phenylglycine], the “relative induction of RFP reporter” value was -0.673%.

`C[C@H](O)C(=O)O` [L-lactate]: the “relative induction of RFP reporter” value was found to be 0.636%.

Take `O=C(O)C1=C[C@@H](O)[C@@H](O)[C@H](O)C1` [shikimate]: the “relative induction of RFP reporter” value is 0.552%.

For `O=C(O)CC(=O)C(=O)O` [oxaloacetate], the “relative induction of RFP reporter” value was -0.113%.

For `O=C(O)c1c(O)cccc1O` [2,6-dihydroxybenzoate], the “relative induction of RFP reporter” value is 0.241%.

For `N[C@@H](CC(=O)O)C(=O)O` [L-aspartate], the “relative induction of RFP reporter” value is -0.282%.

As to `O=C(O)C1CCCC1` [cyclopentane-1-carboxylate], the “relative induction of RFP reporter” value stood at 10.9%.

Consider `CC(N)CC(=O)O` (stereo not given) [3-aminobutanoate], for which the “relative induction of RFP reporter” value is -0.361%.

For the molecule `O=C(O)/C=C\C=C/C(=O)O` [cis,cis-muconate], the “relative induction of RFP reporter” value was -0.641%.

Consider `O=C(O)C[C@H](O)C(=O)O` [L-malate], for which the “relative induction of RFP reporter” value was -0.0424%.

On to `NCCc1ccc(O)c(O)c1` [dopamine], for which the “relative induction of RFP reporter” value amounted to 1.95%.

As for `O=C(O)c1cccnc1` [nicotinate], the “relative induction of RFP reporter” value is -0.229%.

With `Cn1c(=O)c2c(ncn2C)n(C)c1=O` [caffeine], the “relative induction of RFP reporter” value was -0.151%.
